Drawing on PubChem BioAssay (NCI), this text covers growth inhibition for ten molecules.

Experiment [1] in a line: NCI Yeast Anticancer Drug Screen. Data for the rad50 strain (AID 155).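 Also: 0% = growth of vehicle-only cultures of the same strain.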 The settings on record: S. cerevisiae rad50 strain growth inhibition, active compounds read high. The gist of the method:
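Vehicle-treated cultures provide the reference for the growth inhibition reported for compound-exposed, repair-deficient yeast.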

Experiment [2] is described as follows: NCI Yeast Anticancer Drug Screen. Data for the mec2-1 strain (AID 157). The settings on record: S. cerevisiae mec2-1 strain, active compounds read high. The gist of the method:
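Vehicle-treated cultures served as reference for growth inhibition of compound-exposed mec2-1 yeast.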

Experiment [3] can be described thus: NCI Yeast Anticancer Drug Screen. Data for the sgs1 mgt1 strain (AID 161).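 Also: 0% = growth of cultures given vehicle only.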 The settings on record: S. cerevisiae sgs1 mgt1 strain, active compounds read high. The method, boiled down: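 Read-out: growth inhibition vs vehicle controls. Cells: mutant yeast strain deficient in DNA damage repair.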
Experiment [4] is described as follows: NCI Yeast Anticancer Drug Screen. Data for the cln2 rad14 strain (AID 165).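 Also: 0% = growth equal to vehicle treated cultures.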 Conditions: S. cerevisiae cln2 rad14 strain, active compounds read high. The method, boiled down: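 Each compound was tested on cln2 rad14 yeast. Inhibition of growth was calculated against vehicle-exposed controls.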
The nature of experiment [5]: NCI Yeast Anticancer Drug Screen. Data for the bub3 strain (AID 167). The settings on record: S. cerevisiae bub3 mutant strain, active compounds read high. The method, boiled down: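 Mutant yeast screening strain plus compound; vehicle-treated cultures serve as the 0% inhibition reference.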
The nature of experiment [6]: NCI Yeast Anticancer Drug Screen. Data for the mlh1 rad18 strain (AID 175). Conditions: S. cerevisiae mlh1 rad18 strain growth inhibition, active compounds read high. The method, boiled down:
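Vehicle-treated cultures served as the reference for growth inhibition in a yeast strain carrying DNA damage repair alterations exposed to each compound.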

The mark [7] stands for this setting: at 5.0 µM (retest, dose inferred, filed as 0.5).
Setting [8] is: at 50.0 µM (retest, dose inferred, filed as 5.0).

This is part of a sample that, as a whole, favours compounds with a hit. Of some 79,000 tested, about 15% had one in any assay. A number with no mark means an inactive call. The source made the active and inactive calls. Rule as the data show it: active = growth inhibition above about 70%; inactive = the rest.

Regarding `CN(C)N=Nc1ccc2[nH]c(=O)[nH]c2c1`, the growth inhibition is 16% in experiment [1] (setting [7]); 18% in experiment [1] (setting [8]); 53% in experiment [1] (at 50.0 µM); 5% in experiment [2] (setting [7]); 9% in experiment [2] (setting [8]); 38.8% in experiment [2] (at 50.0 µM). Besides, the growth inhibition in experiment [3] (setting [7]) was 16%; in experiment [3] (setting [8]), -18%; in experiment [3] (at 50.0 µM), 12.6%; in experiment [4] (setting [7]), 13%; in experiment [4] (setting [8]) it was -54%; in experiment [4] (at 50.0 µM), 29.1%. Besides, the growth inhibition in experiment [5] (setting [7]) is 14%; in experiment [5] (setting [8]), -11%; in experiment [5] (at 50.0 µM), 74% (active); in experiment [6] (setting [7]), 19%; in experiment [6] (setting [8]) it was 19%; in experiment [6] (at 50.0 µM), 72.5% (active).
For the molecule `OCC(CCc1c[nH]c2ccccc12)c1c[nH]c2ccccc12` (stereo not given), the growth inhibition in experiment [1] (setting [7]) was 27%; in experiment [1] (setting [8]), 99% (active); in experiment [1] (at 50.0 µM), 99.4% (active); in experiment [2] (setting [7]) it was 5%; in experiment [2] (setting [8]), 99% (active); in experiment [2] (at 50.0 µM) it was 99.3% (active). The growth inhibition in experiment [3] (setting [7]) was 20%; in experiment [3] (setting [8]), 100% (active); in experiment [3] (at 50.0 µM) it was 62%; in experiment [4] (setting [7]), 5%; in experiment [4] (setting [8]), 99% (active); in experiment [4] (at 50.0 µM), 99.5% (active). Besides, the growth inhibition in experiment [5] (setting [7]) is 21%; in experiment [5] (setting [8]), 100% (active); in experiment [5] (at 50.0 µM) it was 99.3% (active); in experiment [6] (setting [7]) it was 11%; in experiment [6] (setting [8]) it was 98% (active); in experiment [6] (at 50.0 µM), 99.3% (active).
As for `CC1(c2ccc(Cl)cc2)OC(=O)c2c1ccc1ccccc21` (stereo not given), the growth inhibition is 13% in experiment [1] (setting [7]); 55% in experiment [1] (setting [8]); 97.7% (active) in experiment [1] (at 50.0 µM); -1% in experiment [2] (setting [7]); 53% in experiment [2] (setting [8]); 93.6% (active) in experiment [2] (at 50.0 µM). Further, the growth inhibition is 7% in experiment [3] (setting [7]); 55% in experiment [3] (setting [8]); 98% (active) in experiment [3] (at 50.0 µM); 2% in experiment [4] (setting [7]); 47% in experiment [4] (setting [8]); 88.8% (active) in experiment [4] (at 50.0 µM). In addition, the growth inhibition in experiment [5] (setting [7]) is 22%; in experiment [5] (setting [8]), 52%; in experiment [5] (at 50.0 µM), 97.8% (active); in experiment [6] (setting [7]), -1%; in experiment [6] (setting [8]), 75% (active); in experiment [6] (at 50.0 µM), 96% (active).
With `CN(C)C(=S)SSSSC(=S)N(C)C`, the growth inhibition was 96% (active) in experiment [1] (setting [7]); 99% (active) in experiment [1] (setting [8]); 96.9% (active) in experiment [1] (at 50.0 µM); 98% (active) in experiment [2] (setting [7]); 99% (active) in experiment [2] (setting [8]); 96.7% (active) in experiment [2] (at 50.0 µM). In addition, the growth inhibition in experiment [3] (setting [7]) is 98% (active); in experiment [3] (setting [8]), 99% (active); in experiment [3] (at 50.0 µM), 98.3% (active); in experiment [4] (setting [7]), 65%; in experiment [4] (setting [8]), 99% (active); in experiment [4] (at 50.0 µM) it was 93.3% (active). Also, the growth inhibition in experiment [5] (setting [7]) is 96% (active); in experiment [5] (setting [8]), 99% (active); in experiment [5] (at 50.0 µM) it was 96.8% (active); in experiment [6] (setting [7]), 97% (active); in experiment [6] (setting [8]) it was 99% (active); in experiment [6] (at 50.0 µM), 97% (active).
For the molecule `Nc1cc(F)c(F)cc1Sc1cc(F)c(F)cc1N`, the growth inhibition is 39% in experiment [1] (setting [7]); 95% (active) in experiment [1] (setting [8]); 99.2% (active) in experiment [1] (at 50.0 µM); 31% in experiment [2] (setting [7]); 99% (active) in experiment [2] (setting [8]); 99.2% (active) in experiment [2] (at 50.0 µM). Further, the growth inhibition in experiment [3] (setting [7]) is 52%; in experiment [3] (setting [8]) it was 98% (active); in experiment [3] (at 50.0 µM), 99.2% (active); in experiment [4] (setting [7]), 41%; in experiment [4] (setting [8]) it was 98% (active); in experiment [4] (at 50.0 µM), 89.9% (active). In addition, the growth inhibition in experiment [5] (setting [7]) is 29%; in experiment [5] (setting [8]) it was 98% (active); in experiment [5] (at 50.0 µM), 99.5% (active); in experiment [6] (setting [7]), 54%; in experiment [6] (setting [8]), 97% (active); in experiment [6] (at 50.0 µM), 99.2% (active).
With `CCCCCOC(=O)C(C)SC#N` (stereo not given), the growth inhibition was 12% in experiment [1] (setting [7]); 45% in experiment [1] (setting [8]); 42.2% in experiment [1] (at 50.0 µM); -13% in experiment [2] (setting [7]); 54% in experiment [2] (setting [8]); 47.9% in experiment [2] (at 50.0 µM). Further, the growth inhibition is 4% in experiment [3] (setting [7]); 80% (active) in experiment [3] (setting [8]); 66.7% in experiment [3] (at 50.0 µM); 6% in experiment [4] (setting [7]); 29% in experiment [4] (setting [8]); 92.3% (active) in experiment [4] (at 50.0 µM). The growth inhibition is 9% in experiment [5] (setting [7]); 52% in experiment [5] (setting [8]); 54.9% in experiment [5] (at 50.0 µM); 19% in experiment [6] (setting [7]); 44% in experiment [6] (setting [8]); 73.8% (active) in experiment [6] (at 50.0 µM).
With `O=[N+]([O-])c1cccc2c[n+](Cc3ccccc3)ccc12`, the growth inhibition is -1% in experiment [1] (setting [7]); 24% in experiment [1] (setting [8]); 41.7% in experiment [1] (at 50.0 µM); -1% in experiment [2] (setting [7]); 19% in experiment [2] (setting [8]); 1.65% in experiment [2] (at 50.0 µM). Moreover, the growth inhibition was -4% in experiment [3] (setting [7]); 18% in experiment [3] (setting [8]); 10.1% in experiment [3] (at 50.0 µM); -13% in experiment [4] (setting [7]); 15% in experiment [4] (setting [8]); 38.4% in experiment [4] (at 50.0 µM). The growth inhibition is -7% in experiment [5] (setting [7]); -5% in experiment [5] (setting [8]); -1.05% in experiment [5] (at 50.0 µM); -7% in experiment [6] (setting [7]); 12% in experiment [6] (setting [8]); 12.3% in experiment [6] (at 50.0 µM).
Turning to `COc1ccc(C(=O)Cn2c(C(C)=O)nc3ccccc32)cc1`, the growth inhibition was 26% in experiment [1] (setting [7]); 66% in experiment [1] (setting [8]); -23.6% in experiment [1] (at 50.0 µM); 18% in experiment [2] (setting [7]); 36% in experiment [2] (setting [8]); -21.1% in experiment [2] (at 50.0 µM). Moreover, the growth inhibition was 36% in experiment [3] (setting [7]); 73% (active) in experiment [3] (setting [8]); -14.5% in experiment [3] (at 50.0 µM); 6% in experiment [4] (setting [7]); 32% in experiment [4] (setting [8]); 4% in experiment [4] (at 50.0 µM). In addition, the growth inhibition in experiment [5] (setting [7]) is 31%; in experiment [5] (setting [8]) it was 36%; in experiment [5] (at 50.0 µM) it was -32.6%; in experiment [6] (setting [7]), 28%; in experiment [6] (setting [8]), 52%; in experiment [6] (at 50.0 µM), -43.2%.
As to `CCCCCCCCCCCCNC(=O)NCC(OCC)OCC`, the growth inhibition in experiment [1] (setting [7]) is -3%; in experiment [1] (setting [8]), 96% (active); in experiment [1] (at 50.0 µM) it was 89.3% (active); in experiment [2] (setting [7]), 2%; in experiment [2] (setting [8]) it was 97% (active); in experiment [2] (at 50.0 µM), 91.5% (active). Moreover, the growth inhibition is 13% in experiment [3] (setting [7]); 95% (active) in experiment [3] (setting [8]); 92.3% (active) in experiment [3] (at 50.0 µM); 28% in experiment [4] (setting [7]); 95% (active) in experiment [4] (setting [8]); 83.3% (active) in experiment [4] (at 50.0 µM). Further, the growth inhibition in experiment [5] (setting [7]) is 12%; in experiment [5] (setting [8]), 97% (active); in experiment [5] (at 50.0 µM) it was 91.8% (active); in experiment [6] (setting [7]), -19%; in experiment [6] (setting [8]), 96% (active); in experiment [6] (at 50.0 µM), 90.3% (active).
In the case of `O=C1C(Cl)=C(Nc2ccc(S(=O)(=O)O)cc2)C(=O)c2ccccc21`, the growth inhibition in experiment [1] (setting [7]) was 23%; in experiment [1] (setting [8]), 99% (active); in experiment [1] (at 50.0 µM), 99.5% (active); in experiment [2] (setting [7]), 33%; in experiment [2] (setting [8]), 100% (active); in experiment [2] (at 50.0 µM), 99.6% (active). The growth inhibition in experiment [3] (setting [7]) was 35%; in experiment [3] (setting [8]), 100% (active); in experiment [3] (at 50.0 µM) it was 99.6% (active); in experiment [4] (setting [7]) it was 12%; in experiment [4] (setting [8]) it was 99% (active); in experiment [4] (at 50.0 µM), 99.3% (active). Moreover, the growth inhibition is 74% (active) in experiment [5] (setting [7]); 99% (active) in experiment [5] (setting [8]); 99.5% (active) in experiment [5] (at 50.0 µM); 26% in experiment [6] (setting [7]); 99% (active) in experiment [6] (setting [8]); 99.4% (active) in experiment [6] (at 50.0 µM).
